In the library only some 3.5% were active in any assay of this set; here they are far more common.
CHRM1 PAM – potentiates human M1 receptor response to acetylcholine; 360,000 tested, 0.088% active; P11229; activation, % at 3 µM; CHO-K1 hM1, Fluo-8 calcium fluorescence, ACh EC20; 0% = ACh EC20, 100% = maximal ACh; in the data active means activation above about 19%, passing the limit was not always enough
ATG4B inhibitor – ATG4B (human) cysteine protease inhibition; ATG4B cleavage of LC3-PLA2, NBD-HPC fluorescence, 1 h; inhibition, % at 8.33 µM; 340,000 tested, 0.51% active; AID 504462; in the data active means inhibition above about 40%
Target sequence (Q9Y4P1 whole entry, looked up): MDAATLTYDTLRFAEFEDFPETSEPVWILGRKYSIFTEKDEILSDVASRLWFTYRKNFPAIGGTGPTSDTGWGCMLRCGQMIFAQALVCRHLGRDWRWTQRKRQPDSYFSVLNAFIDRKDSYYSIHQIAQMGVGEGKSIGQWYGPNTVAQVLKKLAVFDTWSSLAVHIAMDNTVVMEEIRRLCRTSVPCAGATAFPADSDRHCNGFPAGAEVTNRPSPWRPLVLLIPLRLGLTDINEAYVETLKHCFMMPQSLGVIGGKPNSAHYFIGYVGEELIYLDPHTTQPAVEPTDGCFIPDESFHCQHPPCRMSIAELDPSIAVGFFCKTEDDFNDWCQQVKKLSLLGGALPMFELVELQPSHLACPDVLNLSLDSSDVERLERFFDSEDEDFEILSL
CHRM1 agonist – activates human CHRM1 receptor; activation, % at 3 µM; AID 588814; CHO-K1 hM1, Fluo-8 calcium fluorescence, agonist mode; 0% DMSO, 100% acetylcholine EC100; 360,000 tested, 0.33% active;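 active means activation above the run's mean compound activation plus 3 SD, cut at about 16% in these data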;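 further: peak over basal fluorescence ratio within a 140 s kinetic read after compound addition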
Myeloid diff MLP – myeloid differentiation induction | 360,000 tested, 1% active | calls only at 10 µM | ER-HoxA9 myeloid progenitors, lysozyme-GFP differentiation, flow cytometry | AID 624256;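 active means normalized GFP-positive differentiation at or above the plate's own cutoff, the solvent-only control mean plus 3 SD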;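 further: cells exposed to compound for four days before flow analysis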
CHRM1 antagonist – antagonists of human M1 muscarinic receptor; inhibition, % at 3 µM; CHO-K1 hM1, Fluo-8 calcium fluorescence, ACh EC80 antagonist; AID 588852; 360,000 tested, 1.3% active; P11229;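 active means percent inhibition above its own plate's cutoff, namely the mean of that plate's compound wells plus 3 SD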;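 further: peak over basal fluorescence ratio during 140 s after agonist addition; 0% = ACh EC80 plus DMSO and 100% = DMSO alone without agonist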
SKN-1 block – C. elegans SKN-1 inhibition. C. elegans VP596 Pgst-4::GFP/RFP ratio, acrylamide-induced, 24 h. inhibition, % at 21.8 µM. 360,000 tested, 0.49% active;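 active means interference check ratio from 0.5 to 1.5 plus GFP to RFP signal ratio inhibition reaching or exceeding a fixed threshold, cut at about 30% in these data, passing the limit was not always enough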
ATG4B conf – ATG4B (human) inhibition, single-dose confirmed | shares compounds with ATG4B inhibitor | ATG4B protease fluorescent substrate cleavage assay | inhibition, % at 8.33 µM | 320 tested, 92% active; in the data active means inhibition above about 39%
PLA2 ctr – inhibits human PLA2, flagging false ATG4B inhibitors; shares compounds with ATG4B inhibitor; purified PLA2, NBD-C6-HPC fluorescence, 45 min; inhibition, % at 8.33 µM; 1,600 tested, 66% active; in the data active means inhibition above about 50%
The depositor's hits bear a star; i = inactive; ? = inconclusive; · = no result given.

SMILES	CHRM1 PAM	ATG4B inhibitor	CHRM1 agonist	Myeloid diff MLP	CHRM1 antagonist	SKN-1 block	PLA2 ctr	others
C[C@H]1c2cccc(O)c2C(O)=C2C(=O)[C@]3(O)C(O)=C(C(N)=O)C(=O)[C@@H](N(C)C)[C@@H]3[C@@H](O)[C@@H]21	-12	40*	25*	i	-5	12	1	ATG4B conf=66*
NC(=O)C1Cc2ccccc2CN1C(=O)c1cc(C2CC2)nn1-c1ccccc1 (centres undefined)	-2	92*	1	i	1	-7	92*
c1ccc(-c2ccc(C(c3ccccc3)n3ccnc3)cc2)cc1 (centres undefined)	13	41*	8	i	-33	-5	45	ATG4B conf=63*
CCCN(Cc1nnc(-c2ccccc2Cl)o1)C(=O)c1cc(S(=O)(=O)N2CCOCC2)ccc1F	-6	-15	-5	i	11	8	·
CN(c1ccc(OCC(=O)OCC(=O)Nc2ccc(F)cc2)cc1)S(=O)(=O)c1ccc(Cl)cc1	-11	-11	-3	i	13	5	·
CC1(C)CC(NC(=O)c2ccccc2C(=O)NC2CC(C)(C)NC(C)(C)C2)CC(C)(C)N1	10	-2	-9	i	-13	6	·
COc1ccc(CNC(=O)N2CCN(c3cccc(Cl)c3)CC2)cc1OC	-8	-5	0	i	7	7	·
CC(C)C[C@H]1COCCS(=O)(=O)N1Cc1cccc(F)c1	3	-7	-8	i	-5	2	·
CCOc1ccccc1C(=O)N/N=C/c1coc2ccc(C)cc2c1=O	13	65*	-3	i	-20	2	76*
O=c1c2ccccc2nc(SCc2cn3ccsc3n2)n1-c1ccccc1F	3	66*	-4	i	-3	13	72*
COc1cc(C=C(c2nc3ccccc3s2)c2nc3ccccc3s2)ccc1O	-4	24	-8	i	14	-5	·
O=C(O)c1ccccc1C(=O)Nc1nc(-c2ccc3ccccc3c2)cs1	14	83*	4	i	-3	-3	84*
C[C@@H]1CN([C@@H](C)CO)C(=O)CCCn2cc(nn2)CO[C@H]1CN(C)C(=O)Oc1ccccc1	6	·	-2	i	1	-9	·
COc1ccc(-c2csc(NC(=O)c3ccccc3NS(=O)(=O)c3ccc(C)cc3)n2)cc1	-14	74*	-5	i	17	2	68*
CCc1nc(SCC(=O)N2CC(=O)Nc3ccccc32)c2c(C)c(C)sc2n1	2	71*	-4	?	-2	7	77*
NC(=O)C1Cc2ccccc2CN1C(=O)c1nn(Cc2ccccc2)c(=O)c2ccccc12 (centres undefined)	4	41*	-2	i	-4	9	61*
CCc1nc(N2CCC(C)CC2)c2oc3ccccc3c2n1	-1	57*	-8	i	0	6	68*
O=C(c1ccc2c(=O)n(C3CCCC3)c(=S)[nH]c2c1)N1CCCCCC1	-2	62*	-5	i	-2	1	65*
Cc1c(C(=O)Nc2ccccc2[N+](=O)[O-])csc1-c1ccccc1	3	59*	-7	i	-3	21	48
Cc1cccc(NC(=O)NCCN2CCCCC2)c1	8	4	-9	i	-8	38*	·
CC(C)[C@@H](NC(=O)C1CCN(C(=O)[C@@H]2CCCN2C(=O)OC(C)(C)C)CC1)C(=O)NCc1ccc(F)cc1	9	-18	-3	i	-5	-1	·
CCC(=O)NC(=S)Nc1cccc(Cl)c1N1CCCCC1	-13	42*	-8	i	14	-7	39	ATG4B conf=61*
CC1CCCCN1S(=O)(=O)c1cccc2nonc12 (centres undefined)	8	6	-2	·	-10	16	·
CN(C)c1ccnc(Oc2ccc(C(C)(C)C)cc2)c1C#N	-10	75*	-9	i	11	17	80*
O=C(Nc1ccccc1-c1ccccc1)NC1CC2CCCC(C1)N2Cc1ccc(F)cc1 (centres undefined)	-35	72*	-14	i	98*	7	66*
